# In PubChem BioAssay:
# The source made the active and inactive calls. Unless noted, no rule for the calls is given here.
# Legend:
# [1] = target: Alpha-bungarotoxin (Bungarus multicinctus) (UniProt P60615); test: alpha-bungarotoxin binders on microarray, profiling panel, artefact control for SMM control protein annotation, biochemical, small-molecule microarray, Alexa647 label, 635/667 nm fluorescence (AID 1117); conditions: alpha-BTX-A647 binding fluorescence, higher = more signal
# [2] = target: E3 ubiquitin-protein ligase XIAP (Homo sapiens) (UniProt P98170); test: XIAP binders, primary screen, biophysical, small-molecule microarray, fluorescence 635 nm (AID 1181); conditions: small-molecule microarray binding, higher = more signal;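 also: score merges 667 nm emission and signal to noise over triplicate slides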
# Chain of E3 ubiquitin-protein ligase XIAP (Homo sapiens) (P98170 whole entry, looked up): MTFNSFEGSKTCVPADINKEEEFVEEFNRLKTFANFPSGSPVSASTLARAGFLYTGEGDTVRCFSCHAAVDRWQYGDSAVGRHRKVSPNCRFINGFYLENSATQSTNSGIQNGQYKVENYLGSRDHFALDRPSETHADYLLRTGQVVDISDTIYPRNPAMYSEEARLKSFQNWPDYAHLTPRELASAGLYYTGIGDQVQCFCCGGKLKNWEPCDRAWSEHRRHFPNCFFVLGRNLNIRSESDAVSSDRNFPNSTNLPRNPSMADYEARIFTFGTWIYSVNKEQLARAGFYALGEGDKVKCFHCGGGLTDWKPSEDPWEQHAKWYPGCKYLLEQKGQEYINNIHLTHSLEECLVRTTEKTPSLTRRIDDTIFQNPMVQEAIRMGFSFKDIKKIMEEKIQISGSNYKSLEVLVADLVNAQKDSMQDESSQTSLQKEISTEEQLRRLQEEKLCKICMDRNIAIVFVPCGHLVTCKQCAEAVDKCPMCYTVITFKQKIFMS
# [3] = test system: XIP peptide (Xip251-270) binding; test: small-molecule binders of XIP peptide, primary screen, biochemical, small-molecule microarray, fluorescence 635/667 nm, 0.1 µg/mL protein (AID 1182); conditions: fluorescent protein binding, 635 nm, higher = more signal, called active from +8 up or from −8 down
# XIP peptide (Xip251-270) = test: small-molecule binders of XIP peptide, primary screen, biochemical, small-molecule microarray, fluorescence 635/667 nm, 0.5 µg/mL protein (AID 1183); conditions: small-molecule microarray binding, fluorescence 635 nm; higher = more signal
# [4] = Plasmodium falciparum growth inhibition, primary screen, strain 3D7, DAPI fluorescence, 100 nL (AID 1184);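 also: parasites grown inside human red blood cells in medium with human serum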; conditions: P. falciparum 3D7 growth, 3 d, higher = more signal
# [5] = target: Homeobox protein Hox-A13 (Mus musculus) (UniProt Q62424); test: inhibitors of HoxA13-DNA binding, primary screen, biochemical, fluorescence polarization, labeled oligonucleotide (AID 1185); conditions: 15 min, higher = more signal, called active from +8 up or from −8 down
# Chain of Homeobox protein Hox-A13 (Mus musculus) (Q62424 whole entry, looked up): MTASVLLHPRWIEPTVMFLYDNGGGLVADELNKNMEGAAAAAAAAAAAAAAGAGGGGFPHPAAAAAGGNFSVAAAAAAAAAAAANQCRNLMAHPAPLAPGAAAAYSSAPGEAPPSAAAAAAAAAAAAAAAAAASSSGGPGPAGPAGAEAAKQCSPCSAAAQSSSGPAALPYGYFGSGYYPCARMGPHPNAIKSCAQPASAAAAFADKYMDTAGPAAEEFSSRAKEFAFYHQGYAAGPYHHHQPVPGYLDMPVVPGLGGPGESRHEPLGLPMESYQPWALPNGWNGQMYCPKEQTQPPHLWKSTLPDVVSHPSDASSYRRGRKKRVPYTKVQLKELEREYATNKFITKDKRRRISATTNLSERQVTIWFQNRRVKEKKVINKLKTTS
# [6] = inhibitors of hydroxyurea-induced Chk1 phosphorylation, primary screen, imaging, HeLa, phospho-Chk1 antibody, percent positive cells (AID 1186); conditions: hydroxyurea-induced phospho-Chk1 immunofluorescence imaging, higher = more signal
# [7] = inhibitors of hydroxyurea-induced Chk1 phosphorylation, primary screen, imaging, HeLa, phospho-Chk1 nuclear intensity (AID 1187); conditions: hydroxyurea-induced phospho-Chk1 immunofluorescence imaging, higher = more signal
# Chain of Alpha-bungarotoxin (Bungarus multicinctus) (P60615 whole entry, looked up): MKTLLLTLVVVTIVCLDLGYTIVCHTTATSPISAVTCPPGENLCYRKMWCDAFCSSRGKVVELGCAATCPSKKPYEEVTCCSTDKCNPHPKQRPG
Structure (SMILES),composite z-score [1],composite z-score [2],composite z-score [3],composite z-score (XIP peptide (Xip251-270)),z-score [4],z-score [5],z-score [6],z-score [7]
CN1C=C(C(=O)OCCS(C)(=O)=O)C(C(=O)OCCS(C)(=O)=O)=CC(CCCO)=CC1c1cccs1 (centres undefined),-0.515,0.0374,-0.64 (inactive),-0.254,-0.654,-5.5 (inactive),-0.084 (inactive),-0.389 (inactive)
COc1ccc(CCNC(=O)[C@@]2(Sc3ccc(C)cc3)CC(=O)N(Cc3ccccc3)[C@@H]2c2ccc(CO)cc2I)cc1,0.672,0.0623,-0.281 (inactive),-0.0462,-1.01,-1.1 (inactive),0.0564 (inactive),0.672 (inactive)
C=C(COC)C(=O)CC[C@H](OC(=O)c1cccnc1)c1cccc(OCCO)c1,-0.923,0.0792,0.804 (inactive),-0.661,-1.66,-3.09 (inactive),-0.458 (inactive),-0.203 (inactive)
C=CC[C@]1(C(=O)N(C)C)N=C(c2ccc(OCCCO)cc2)O[C@H]1c1ccccc1CN=[N+]=[N-],1.58,0.0471,0.137 (inactive),0.53,-2.49,-4.33 (inactive),-0.0783 (inactive),0.347 (inactive)
CCCCCN1CC=CC23O[C@@H]4/C=C\CCC(C)OC(=O)C4[C@H]2C(=O)N(CCO)[C@@H]3C1=O (some centres undefined),-1.7,0.272,0.642 (inactive),-0.927,-1.41,-3.89 (inactive),-0.174 (inactive),0.125 (inactive)
C=CC[C@@]1(C(=O)NCc2ccccc2)N=C(c2ccc(OCCCO)cc2)O[C@@H]1c1ccccc1,1.1,1.49,0.624 (inactive),0.784,-2.24,-6.13 (inactive),-0.762 (inactive),-0.974 (inactive)
CC(=O)OC(C/C=C\B1OC(C)(C)C(C)(C)O1)c1ccccc1 (centres undefined),-0.236,-0.0256,-0.65 (inactive),-0.842,-1.41,-1.28 (inactive),-0.873 (inactive),-1.16 (inactive)
COCCCNC(=O)[C@@]1(CCS(=O)(=O)c2ccccc2)N=C(c2ccc(OCCCO)cc2)O[C@H]1c1ccccc1CN=[N+]=[N-],2.42,0.0871,0.901 (inactive),0.67,-2.68,-1.88 (inactive),-1.07 (inactive),-1.61 (inactive)
C=CCOC(=O)[C@H]1[C@@H]2C(=O)O[C@@H](c3ccccc3)[C@@H](c3ccccc3)N2[C@@H](c2ccc(OCCOC(=O)[C@H]3C[C@H]4C(=O)N5CCC[C@H]5C(=O)N4[C@H]3c3cccc(OCCO)c3)cc2)[C@]12C(=O)Nc1ccccc12,1.64,0.298,1.33 (inactive),0.809,-1.9,1.42 (inactive),0.217 (inactive),0.5 (inactive)
COC(=O)c1c(CC[C@@H](CO)NC(=O)Nc2ccc(OC)cc2)oc(C(=O)Cc2ccccc2)c1C(=O)OC,0.655,-0.0525,0.684 (inactive),0.678,-0.83,-4.5 (inactive),0.0211 (inactive),0.406 (inactive)
COCCOC(=O)N1C(=O)[C@@]2(c3ccccc31)[C@H](C(=O)Nc1nc3ccccc3s1)[C@H]1C(=O)O[C@H](c3ccccc3)[C@H](c3ccccc3)N1[C@@H]2c1ccc(O)cc1,2.07,-0.0025,1.03 (inactive),0.748,0.112,0.895 (inactive),-0.2 (inactive),0.3 (inactive)
CC(C)C(CO)N1C(=O)[C@@H]2C3C(=O)OCCC/C=C\[C@H]3OC23C=CCN(C(C)C)C(=O)[C@@H]13 (some centres undefined),-1.61,-0.269,0.528 (inactive),-0.501,0.0709,-4.01 (inactive),-1.29 (inactive),-1.14 (inactive)
[N-]=[N+]=Nc1ccccc1[C@H]1OC(c2ccc(OCCCO)cc2)=N[C@@]1(Cc1ccccc1)C(N)=O,3.09,-0.0351,1.05 (inactive),0.657,-1.96,-3.95 (inactive),-0.313 (inactive),-0.179 (inactive)
COCCOC(=O)N1C(=O)[C@@]2(c3cc(C#CC4(O)CCCCCC4)ccc31)[C@H](C(=O)NC[C@H](O)c1ccccc1)[C@H]1C(=O)O[C@H](c3ccccc3)[C@H](c3ccccc3)N1[C@@H]2c1ccccc1OCCO,1.45,-0.105,0.551 (inactive),0.751,-2.11,-0.371 (inactive),0.462 (inactive),0.992 (inactive)
COCCCNC(=O)[C@@]1(Cc2ccccc2)N=C(c2ccc(OCCCO)cc2)O[C@H]1c1ccccc1N=[N+]=[N-],1.35,0.085,0.619 (inactive),-0.473,-2.43,-3.11 (inactive),-0.362 (inactive),-0.373 (inactive)
C=CCNC(=O)[C@@H]1[C@H]2C(=O)O[C@H](c3ccccc3)[C@H](c3ccccc3)N2[C@H](c2ccc(O)cc2)[C@@]12C(=O)Nc1ccccc12,1.33,0.276,0.768 (inactive),0.888,-1.73,-3.58 (inactive),0.21 (inactive),0.399 (inactive)
COc1ccc([Si](C)(C)[C@H]2[C@H](CC(=O)N(CCO)Cc3ccccc3)O[C@@]3(C(=O)N(Cc4ccc(N5CCOC5=O)cc4)c4ccccc43)[C@@H]2C)cc1,1.02,0.144,1.01 (inactive),0.631,-1.04,-1.48 (inactive),-0.0614 (inactive),0.0752 (inactive)
CC(C)C[C@@H]1NC(=O)[C@@]23C(=O)N[C@@H](Cc4ccccc4)C2[C@H](C)[C@@]2(C)O[C@H]2C3/C=C/C/C=C\CNC(=O)[C@H](Cc2ccccc2)NC1=O (some centres undefined),0.792,0.52,0.0183 (inactive),0.789,-1.46,-5.15 (inactive),0.03 (inactive),0.356 (inactive)
CCN(CC)c1ccc(N2CC=CC34O[C@@H]5C=CCOC(=O)[C@@H]5[C@H]3C(=O)N(C(C)CO)[C@@H]4C2=O)cc1 (some centres undefined),0.0517,-0.0277,0.149 (inactive),-1.73,0.339,-3.29 (inactive),0.36 (inactive),0.325 (inactive)
COc1ccc([Si](C)(C)[C@H]2[C@H](CC(=O)N(CCO)Cc3ccccc3)O[C@@]3(C(=O)N(Cc4ccc(N5CCC5=O)cc4)c4ccccc43)[C@@H]2C)cc1,1.33,-0.0948,2.44 (inactive),0.365,-1.24,-0.622 (inactive),-0.632 (inactive),-0.0543 (inactive)
Cc1ccc(N2C(=O)c3ccccc3[C@](C)(C(=O)NC3CC3)[C@@H]2c2ccc(CO)cc2)nc1,0.413,0.0253,-0.485 (inactive),-0.777,0.202,-1.18 (inactive),-0.0797 (inactive),0.24 (inactive)
[N-]=[N+]=NCc1ccccc1C[C@@]1(C(=O)NCc2ccccc2)N=C(c2ccc(OCCCO)cc2)O[C@@H]1c1ccccc1,0.732,-0.0172,0.746 (inactive),-0.409,-2.15,0.77 (inactive),-1.01 (inactive),-1.39 (inactive)
COCCCNC(=O)[C@@]1(C)c2ccccc2C(=O)N(Cc2cc(F)cc(C(F)(F)F)c2)[C@H]1c1ccc(CO)cc1,-1.97,2.62,-0.268 (inactive),-1.16,-0.753,-2.01 (inactive),-0.1 (inactive),0.802 (inactive)
CC(C)CNC(=O)[C@@H]1c2ccccc2C(=O)N(Cc2ccc(OC(F)(F)F)cc2)[C@H]1c1ccc(CO)cc1,1.74,0.205,0.0114 (inactive),0.762,-0.192,-2.67 (inactive),-0.919 (inactive),-1.36 (inactive)
C=CC[C@]1(C(=O)N2CCCCC2)COC(c2ccc(OCCCO)cc2)=N1,-0.212,-0.17,0.502 (inactive),0.54,-2.13,-4.15 (inactive),-0.8 (inactive),-1.06 (inactive)
O=C1c2ccccc2[C@@]2(Cc3ccccc3N(CC(F)(F)F)C2=O)[C@H](c2ccc(CO)cc2)N1Cc1ccccc1C(F)(F)F,-1.7,-0.0446,-0.765 (inactive),-1.23,0.226,-0.0255 (inactive),-0.563 (inactive),-0.816 (inactive)
CC(C)[C@@H](C(=O)O)n1cc(-c2ccccn2)nn1,0.703,-0.0597,0.353 (inactive),-0.548,-0.461,-1.37 (inactive),-0.0368 (inactive),-0.0613 (inactive)
COc1ccc([Si](C)(C)[C@@H]2[C@@H](CC(=O)N3CCC[C@H]3CO)O[C@]3(C(=O)N(Cc4ccc(N5CCC5=O)cc4)c4ccccc43)[C@H]2C)cc1,0.428,-0.117,1.15 (inactive),0.713,-0.0482,-2.83 (inactive),-0.245 (inactive),0.476 (inactive)
